From PubChem BioAssay (Tox21)
Records with an inconclusive call do not appear. A call without a number means that no potency is given here. Activity calls are given as the source filed them. Calls follow the shape of the dose curve; as a rule, active = well fitted curve in the direction sought with a large enough effect in the repeat runs; inconclusive = weak or mixed curves; inactive = no such curve, though single readings can be large; an effect the other way counts as inactive or inconclusive.

Columns and labels:
[1] = qHTS assay to identify small molecule agonists of the RXR signaling pathway - cell viability counter screen (AID 1159529); settings: RXR-alpha-bla HEK293T viability, CellTiter-Glo, 16 h; series mostly up to 76.8 µM; also: nearly all actives have a fitted effect of over 50% in size; also: potency is read from the fitted curve at half-maximal effect
In short: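 Steps: seed RXR-alpha-UAS-bla HEK 293T cells in assay medium containing 2% charcoal-stripped FBS; incubate 5 hr; add compounds in DMSO; incubate 16 hr at 37 C; after the bla read, add CellTiter-Glo and read luminescence at 30 min.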

[2] = qHTS assay to identify small molecule antagonists of the retinoid acid receptor (RAR) signaling pathway - cell viability counter screen (AID 1159551); settings: C3RL4 cells viability, ATP luminescence (CellTiter-Glo), 6 h; series mostly up to 92.4 µM; also: nearly all actives have a fitted effect of over 35% in size
In short: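 ATP-based viability, C3RL4 cells, 6 h at 37 C with 1 uM final retinol co-added after compound; luminescence read 30 min post CellTiter-Glo, RT.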

[3] = qHTS assay to identify small molecule antagonists of the retinoic acid receptor (RAR) signaling pathway (AID 1159552; also: nearly all actives have a fitted effect of over 50% in size; also: potency is read from the fitted curve at half-maximal effect); settings: C3RL4 RARE luciferase reporter, retinol-stimulated, 6 h; series mostly up to 92.4 µM
In short: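 Retinol at 1 uM final stimulated RARE-luciferase expression in C3RL4 cells exposed to test compounds for 6 hr at 37 C. Reduced luminescence, read 30 min after detection reagent, indicated pathway antagonism.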

[4] = qHTS assay to identify small molecule agonists of the retinoic acid receptor (RAR) signaling pathway (AID 1159553); settings: C3RL4 RARE luciferase reporter, agonist, 6 h; series mostly up to 73.3 µM; also: potency is read from the fitted curve at half-maximal effect
In short: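 Quantitative high-throughput format: the Tox21 10K library was tested on C3RL4 RARE-luciferase cells for 6 hr at 37 C and 5% CO2, with luminescence measured after a 30 min room-temperature reagent step.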

SMILES	Potency [1]	Potency [2]	Potency [3]	Potency [4]
O=C1NCCN1	inactive	inactive	–	–
Cc1c(C(=O)NN2CCCCC2)nn(-c2ccc(Cl)cc2Cl)c1-c1ccc(Cl)cc1	inactive	inactive	–	–
CCOC(=O)C(C)Oc1ccc(Oc2nc3ccc(Cl)cc3o2)cc1 (stereo not drawn)	inactive	inactive	inactive	–
Nc1ccc(S(=O)(=O)O)cc1	inactive	inactive	inactive	inactive
CC(C)c1nnc2ccc(-c3ocnc3-c3cc(F)ccc3F)cn12	inactive	inactive	27.3 µM (active)	inactive
O=C(O)c1ccccc1NCCc1ccccc1	inactive	inactive	inactive	23.7 µM (active)
Oc1ccc(Nc2ccccc2)cc1	30.9 µM (active)	inactive	inactive	inactive
CCC(C)(C)C1CCC(O)CC1 (stereo not drawn)	inactive	inactive	inactive	inactive
OCC1CC=CCC1 (stereo not drawn)	inactive	inactive	inactive	–
CC(Cl)C(Cl)Cl (stereo not drawn)	inactive	inactive	–	–
C=CC(=O)NCOCC(C)C	inactive	inactive	–	–
O=C(c1ccc(O)cc1)c1ccc(Cl)cc1	inactive	inactive	inactive	–
C=C(C)C(=O)OCCOC(=O)CC(C)=O	inactive	inactive	–	–
NCC1CCCC(CN)C1 (stereo not drawn)	inactive	inactive	inactive	inactive
CC(C)=CC=O	inactive	inactive	inactive	inactive
CC1=NN(c2ccc(C(=O)O)cc2)C(=O)C1	inactive	inactive	inactive	68.6 µM (active)
CCCCC(=O)O[C@]1(C(=O)CO)[C@@H](C)C[C@H]2[C@@H]3CCC4=CC(=O)C=C[C@]4(C)[C@@]3(F)[C@@H](O)C[C@@]21C	inactive	inactive	61.1 µM (active)	–
C[C@@H]1C[C@H]2[C@@H]3CCC4=CC(=O)C=C[C@]4(C)[C@@]3(F)[C@@H](O)C[C@]2(C)[C@@]1(O)C(=O)CO	inactive	inactive	–	–
Cc1ccc(Nc2nccc(N(C)c3ccc4c(C)n(C)nc4c3)n2)cc1S(N)(=O)=O	inactive	inactive	–	–
CCCOC(=O)c1ccc(C(=O)OCCC)nc1	inactive	inactive	inactive	68.6 µM (active)
O=C(NCCCN1CCOCC1)c1ccc(Cl)cc1	inactive	inactive	inactive	–
CCCCCCCCCCCC(=O)[O][Sn]([CH2]CCC)([CH2]CCC)[O]C(=O)CCCCCCCCCCC	inactive	inactive	29.8 µM (active)	inactive

SMILES	Potency [1]	Potency [2]	Potency [3]	Potency [4]
Cc1cc(O)c2c(O)c3c(O)cccc3cc2c1	inactive	inactive	inactive	inactive
CO/N=C1\CN(c2nc3c(cc2F)c(=O)c(C(=O)O)cn3C2CC2)CC1CN (stereo not drawn)	inactive	inactive	–	–
CC(C)(CCl)c1ccccc1	inactive	inactive	inactive	–
Cc1ccnc2ccccc12	inactive	inactive	inactive	–
O=C(N[C@@H](c1ccccc1)[C@@H]1CCCCN1)c1cccc(C(F)(F)F)c1Cl	inactive	inactive	–	–
CO[C@@]12[C@H](COC(N)=O)C3=C(C(=O)C(C)=C(N)C3=O)N1C[C@@H]1N[C@@H]12	inactive	inactive	10.6 µM (active)	–
CNC(=O)N(c1ccccc1)c1ccccc1	inactive	inactive	inactive	inactive
CN(C)C(=O)Nc1ccc(Oc2ccc(Cl)cc2)cc1	inactive	inactive	inactive	61.1 µM (active)
O=c1[nH]c2ccc(S(=O)CCN3CCC(Cc4ccc(F)cc4)CC3)cc2o1 (stereo not drawn)	inactive	inactive	inactive	inactive
Nc1ccc(C(=O)OCCCOC(=O)c2ccc(N)cc2)cc1	inactive	inactive	inactive	–
CCC(=O)Oc1ccc(/C(CC)=C(\CC)c2ccc(OC(=O)CC)cc2)cc1	54.9 µM (active)	inactive	inactive	–
COc1ccc([C@@H]2Sc3ccccc3NC(=O)[C@@H]2O)cc1	inactive	inactive	–	–
CN(C(=O)C(Cl)Cl)c1ccc(OC(=O)c2ccco2)cc1	inactive	inactive	–	–
CCCCCCOC(=O)C(C)C	inactive	inactive	inactive	inactive
Nc1c(I)cc(I)c(C(=O)N(CCC(=O)O)c2ccccc2)c1I	inactive	inactive	inactive	inactive
CC(=O)Oc1ccc(C(=C2CCCCC2)c2ccc(OC(C)=O)cc2)cc1	inactive	inactive	inactive	–
Cc1ccc(/C=N/n2c(-c3ccccc3)csc2=S)cc1	inactive	inactive	inactive	inactive
C=CC(C)(C)CC(=O)OC	inactive	–	15.4 µM (active)	inactive
O=C(CCCN1CCC(O)(c2ccc(Br)cc2)CC1)c1ccc(F)cc1	inactive	inactive	–	inactive
Cc1ccc(S(=O)(=O)NC2CCCCC2)cc1	inactive	inactive	–	inactive
O=C(O)c1ccc(CO)o1	inactive	–	inactive	inactive
O=C(O)Cc1ccc(-c2ccccc2)cc1	inactive	–	inactive	inactive
